# Results as given in PubChem BioAssay (NCI).
# Compounds without any hit were thinned out: in the full panel of roughly 83,000, 20% have a hit.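 Single-dose data. Exposure time 48 hours. Values below 10 considered active.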 A number with no mark means an inactive call. Activity calls are given as the source filed them.
# Tested on: OVCAR-4 ovarian
# Assay: NCI-60 one-dose screen, 48 h (100 = growth as untreated, 0 = no growth, -100 = all killed)
# Settings: 10 µM
# Procedure: Growth inhibition of the OVCAR-4 human tumor cell line is measured as a screen for anti-cancer activity. Cells are grown in 96 well plates and exposed to the test compound for 48 hours. Compounds are tested at a single concentration, which is 10^-5 M for most compounds. The reported endpoint is percent growth (GI% or GIPRCNT), where numbers from 0 - 100% represent growth inhibition, and numbers from -100% - 0 represent cell death. For example, a value of 40 represents 60% growth inhibition. A value of 0 means no net growth occurred over the course of the experiment. A value of -40 indicates 40% of cells at the beginning of the experiment died by the end of the experiment. A value of -100 means all cells are dead at the end of the experiment.
# NCI-60 Human Tumor Cell Lines Screen was performed using the standard one-dose NCI protocol, which is described in more detail at https://dtp.cancer.gov/discovery_development/nci-60/default.htm.
# Compounds with GIPRCNT values below 10 were considered active. Activity score was based on GIPRCNT using the following formula: […]
# Score is 0 for GIPRCNT values of 100 or above, 50 for GIPRCNT values of 0, and 100 for GIPRCNT values of -100.
row,Structure (SMILES),growth
1,CCOc1ccccc1/C=N\Nc1ccc(S(=O)(=O)c2ccc(N/N=C/c3ccccc3OCC)cc2)cc1,96.6%
2,COc1cc2c(c(OC)c1)C1c3cc(OC)ccc3NC(=O)N1CC2 (stereo not given),96.2%
3,Cc1ccccc1-n1nnc(C(=O)Nc2nc3ccc(F)cc3s2)c1C,10.6%
4,CCc1ccc(C2=C/C(=C/c3ccccc3)C(=O)N2CCc2ccc(S(N)(=O)=O)cc2)cc1,103%
5,CCCCCCCCN(CCCCCCCC)CC(O)c1ccc(Cl)c(C)c1Cl (stereo not given),93.5%
6,COc1ccc(C=C2c3ccccc3-c3ccccc32)cc1,80.2%
7,Nc1cc(N)c(N=Nc2ccc(S(=O)(=O)O)cc2)cc1N=Nc1ccc(-c2ccc(N=Nc3ccc(O)c(C(=O)O)c3)cc2)cc1,103%
8,Nc1nc(Nc2ccccc2)c2ncn(Cc3cc4c(cc3Br)OCO4)c2n1,40.6%
9,CC(C)C1=NOC(=O)C1=Cc1cn(-c2ccccc2)nc1-c1ccccc1,95.4%
10,CC1(C)CC(=O)c2c(ccc(C(=O)C[C@@H](N)CO)c2N)O1,71.1%
11,O=C(Nc1cccc(C2=NCCN2)c1)c1cccc(C(=O)Nc2cccc(C3=NCCN3)c2)c1,94.7%
12,O=C(N/N=C1\c2ccccc2-c2cccc(C(=O)O)c21)c1ccc(O)cc1,101%
13,CC(C)CCNCC(C)(C)O,115%
14,CCOC(=O)C(C(C)=O)c1nc2sc3cc(Cl)c(Cl)cc3n2c(=O)c1C#N (stereo not given),94.5%
15,O=C(CCCSc1nc(-c2ccccc2)cc(-c2ccccc2)n1)NO,11.9%
16,COc1cc(-c2cc(-c3ccc(Nc4ncnc5cc(Cl)ccc45)cc3)nc(N3CCCCC3)n2)cc(OC)c1OC,106%
17,CC(C)CCSC1=CC(=O)c2ccccc2C1=O,-50.6% (active)
18,CCCCCC1CCCCN1C(=O)OCCCC (stereo not given),103%
19,COc1cc(NCc2cn(-c3ccc(C(=O)O)cc3)nc2-c2ccc(C(=O)O)cc2)cc(OC)c1OC,94.4%
20,N#CC1C(=O)NC(c2ccccc2[N+](=O)[O-])c2sc3c(F)cccc3c21 (stereo not given),-0.483% (active)

row,Structure (SMILES),growth
1,COc1cc2c(c(Br)c1N)-c1cc(Br)c(N)cc1C2=O,22.2%
2,O=C1CC(c2ccccc2)Cc2nc3ccc(Br)cc3cc21 (stereo not given),47%
3,Cc1cc(SC#N)ncn1,103%
4,Cn1cc(-c2noc(C(=O)c3cn(C)c4ncc(Br)cc34)n2)c2ccccc21,100%
5,Nc1nc(Nc2ccccc2)c2ncn(Cc3ccc4c(c3)OCO4)c2n1,66.9%
6,CC1(C)S[C@@H]2[C@H](NC(=O)[C@H](C(=O)O)c3cccs3)C(=O)N2[C@H]1C(=O)O,112%
7,COc1ccc(N(c2nc(-c3ccc([N+](=O)[O-])cc3)cs2)C(C)C)cc1,70%
8,Cc1ccc(N)c(O)c1,84.2%
9,CC(C)(C)c1cc(C(=O)Nc2ccc(C(=O)NCCN)cc2)cc(C(C)(C)C)c1,62.3%
10,N#Cc1ccc(-c2ccc(COc3ccc(CC4SC(=O)NC4=O)cc3)cc2)cc1 (stereo not given),40.8%
11,C[C@]12CCc3c(ccc4cc(O)ccc34)[C@@H]1CC[C@H]2O,96.1%
12,Fc1ccc(NC(=S)c2ccccc2)cc1,100%
13,COc1cc2c(c(OC)c1OC)-c1ccc(NNC(N)=S)c(=O)cc1[C@@H](NC(C)=O)CC2,23.1%
14,COC(=O)c1cc2c(=O)[nH]cc3c2c(n1)CCC3,103%
15,Cc1ccc(S(=O)(=O)N/N=C2\CC3CCC2(C)C3(C)C)cc1 (stereo not given),104%
16,Cc1cc(NN=C(c2ccc(O)cc2)c2ccc(O)cc2)c([N+](=O)[O-])cc1[N+](=O)[O-],52.6%
17,Cc1cccc(/C=C2\N=C(c3ccccc3)N(c3ccc(S(N)(=O)=O)cc3)C2=O)c1,77.1%
18,COC(=O)c1c(C)[nH]c(/C=C2\N=C(c3ccc[nH]3)C=C2OC)c1C,-67.2% (active)
19,O=C1NC(=O)C(Cc2ccc(OCc3ccc(-c4cc(F)c(F)c(F)c4)cc3)cc2)S1 (stereo not given),68.7%
20,c1cc2ccc1CNCCN1CCNCc3ccc(cc3)Oc3ccc(cc3)CNCCN(CCNCc3ccc(cc3)O2)CCNCc2ccc(cc2)Oc2ccc(cc2)CNCC1,-77.6% (active)
